# From PubChem BioAssay
# ROMK primary – ROMK potassium channel modulators, primary screen, cell-based, thallium flux, MLSMR library. 130,000 tested, 2% active. AID 1918, 2009. B-score at 10 µM. ATP-sensitive inward rectifier potassium channel 1 (Homo sapiens), P48048. Tet-inducible ROMK, thallium flux fluorescence; actives lie on both sides;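 active = signal ratio slope over the read window, or its plate-corrected B-score, at least 3 SD from the plate mean, either direction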;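 note: B-score of the F/F0 ratio slope over 7 to 12 s after thallium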
# m-calpain inh – inhibitors of pig calpain II, primary screen, biochemical, fluorogenic peptide substrate, 1536-well. 220,000 tested, 0.37% active. inhibition, % at 16 µM. AID 1236, 2008. purified calpain II, 30 min;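 active = inhibition above about 50%, limit read from the data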
# Cl transport mod – KCC2 cotransporter modulators, thallium flux, primary screen, cell-based, HEK293 KCC2, FluoZin-2 fluorescence, MLSMR | B-score of Tl+ flux slope (higher = more flux/activation; lower = inhibition) at 10 µM | KCC2 cells, thallium flux FluoZin-2 fluorescence | 190,000 tested, 2.2% active | AID 1456, 2008;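 active = thallium flux slope and its plate-corrected score both differing from the plate sample mean at a set confidence after two filtering rounds, in either direction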;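 note: slope of fluorescence scaled to starting intensity during 10 to 20 s after thallium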
# Target sequence (Q9H2X9 whole entry, looked up): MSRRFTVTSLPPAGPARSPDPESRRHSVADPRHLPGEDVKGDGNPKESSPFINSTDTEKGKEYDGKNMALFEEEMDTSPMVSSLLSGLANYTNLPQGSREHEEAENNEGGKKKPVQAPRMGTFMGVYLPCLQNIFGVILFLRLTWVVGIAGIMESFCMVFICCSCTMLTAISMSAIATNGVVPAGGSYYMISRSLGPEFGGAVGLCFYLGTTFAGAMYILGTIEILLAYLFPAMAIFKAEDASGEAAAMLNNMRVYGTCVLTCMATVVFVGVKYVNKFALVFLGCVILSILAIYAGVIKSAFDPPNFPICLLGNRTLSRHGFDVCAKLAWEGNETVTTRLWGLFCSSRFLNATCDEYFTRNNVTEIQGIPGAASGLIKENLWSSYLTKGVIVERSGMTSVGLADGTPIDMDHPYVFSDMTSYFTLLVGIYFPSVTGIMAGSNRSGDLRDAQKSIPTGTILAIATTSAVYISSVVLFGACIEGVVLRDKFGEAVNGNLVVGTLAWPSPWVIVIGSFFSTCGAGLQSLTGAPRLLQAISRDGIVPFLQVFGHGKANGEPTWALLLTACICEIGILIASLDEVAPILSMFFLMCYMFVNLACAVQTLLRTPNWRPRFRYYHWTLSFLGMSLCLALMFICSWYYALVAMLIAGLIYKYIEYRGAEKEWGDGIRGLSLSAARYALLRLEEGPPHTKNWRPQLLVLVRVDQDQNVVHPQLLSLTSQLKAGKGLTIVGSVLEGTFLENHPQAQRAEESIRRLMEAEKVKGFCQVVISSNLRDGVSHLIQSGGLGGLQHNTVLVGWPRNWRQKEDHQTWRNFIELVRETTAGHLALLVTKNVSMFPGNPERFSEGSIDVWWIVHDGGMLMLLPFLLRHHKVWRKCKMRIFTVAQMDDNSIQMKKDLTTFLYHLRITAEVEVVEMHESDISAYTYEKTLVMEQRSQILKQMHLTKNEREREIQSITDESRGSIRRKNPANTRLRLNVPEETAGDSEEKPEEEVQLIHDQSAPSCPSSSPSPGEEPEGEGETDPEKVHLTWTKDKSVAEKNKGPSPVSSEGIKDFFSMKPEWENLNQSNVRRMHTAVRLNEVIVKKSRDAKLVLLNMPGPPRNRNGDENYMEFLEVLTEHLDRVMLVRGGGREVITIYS
# Lmaj promast – Leishmania major promastigote growth inhibition, primary screen | inhibition, % at 10 µM | Leishmania major promastigotes, resazurin fluorescence viability | 200,000 tested, 9% active; in the data active = inhibition above about 50%;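 note: promastigotes grown with compound for 44 hours at 28 °C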
# WT yeast gro inh – growth inhibition of WT strain, primary screen, mitochondrial fusion inhibitor project, WT and mutant strains, chemical genetic | mitochondrial fusion phenotypic screen | inhibition, % at 10 µM | 190,000 tested, 2.1% active | AID 1362, 2008; in the data active = inhibition above about 58%; tested in S. cerevisiae
# ROMK retest – ROMK channel modulator hit retest, confirmation, cell-based, thallium flux, duplicate, resupplied hits; fluorescence ratio; hits give low values; normalized thallium flux (F/F0 slope) at 10 µM; 3,000 tested, 54% active; shares compounds with ROMK primary;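 active = Flux at 10 µM at least 3 SD below or above vehicle control mean in one or both replicates; inconclusive = no clear call, values can overlap the other calls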
# An asterisk follows results filed as active; i = inactive; ? = inconclusive; · = no result shown. Most compounds without a hit are left out; they make up all but 12% or so of the library.
SMILES,ROMK primary,m-calpain inh,Cl transport mod,Lmaj promast,WT yeast gro inh,ROMK retest
N#Cc1nc(-c2cccc3ccccc23)oc1NCCN1CCCCC1,-3.4*,i,0.16,100*,36,0.065*
CC1(C)CC(NCc2ccncc2)CC(C)(C)N1,0.57,8,-0.38,-4,-22,·
CCCCNC(=O)CCC(=O)Nc1ccc2nc(N3CCN(C)CC3)cc(C)c2c1,0.66,-75,0.067,1,7,·
Cc1onc(-c2ccccc2Cl)c1C(=O)Nc1nnc(-c2cccc([N+](=O)[O-])c2)s1,·,-42,·,0,64*,0.061*
COC(=O)NC1(C(=O)O)CCCC1,·,-20,0.41,·,·,·
CC(=O)c1ccc(Nc2cc(C)nc3c(C)cccc23)cc1,4.2*,-5,-1.6,27,1,0.087
Cc1cc2ncn(CCOc3ccccc3C#N)c2cc1C,-2.2,-26,-2,6,12,·
COC(=O)c1sc(-c2ccc(C(C)(C)C)cc2)cc1NC(=O)COCC(=O)O,-11*,-57,-0.7,·,·,0.085
Cc1cccc(OCC(O)CN2C(C)(C)CC(O)CC2(C)C)c1 (centres undefined),0.3,-12,2.6,-3,1,·
CCCOc1ccc(C(=O)CCC(=O)OCC(=O)Nc2ccc(Oc3ccccc3)cc2)cc1,·,-10,0.3,-5,4,·
CCc1cc2c(=O)c(-c3ccc(F)cc3)c(C)oc2cc1OCC(=O)O,0.2,8,0.049,-5,2,·
C=CC1CN(CC(=O)OC)S(=O)(=O)c2ccccc21 (centres undefined),·,18,0.79,·,·,0.074
O=C(NC1CCCCC1)[C@H](CSCc1ccccc1)N1Cc2ccccc2C1=O,-3.4*,17,-1.1,32,-6,?
COc1cc2c(cc1OC)CN(c1nc(-c3cccnc3)nc3ccccc13)CC2,-0.16,-7,-1.8,36,34,0.08
Cc1ccc(S(=O)(=O)N(C)c2ccc(C(=O)N3CCN(Cc4ccc5c(c4)OCO5)CC3)cc2)cc1,-5*,-31,·,100*,-18,0.063*
COc1ccc(Cn2c(=O)[nH]c3cc(C(=O)N4CCN(Cc5ccccc5)CC4)ccc3c2=O)cc1,·,-38,-0.0098,10,-2,0.079
COC(=O)Cn1c(O)c(N=NC(=O)c2ccc3c(c2)OCO3)c2ccccc21,-0.79,-41,1.7,5,13,·
O=C1CC(c2ccccc2)CC(=NCCO)/C1=C(\O)CCCN1C(=O)c2ccccc2C1=O (centres undefined),·,49,-0.8,4,19,·
CCC(NC(=O)NCc1cccnc1)(C(F)(F)F)C(F)(F)F,·,-38,0.2,-2,5,·
Oc1ccc(/C=N/Nc2cc(N3CCOCC3)nc(N3CCOCC3)n2)cc1,·,·,-0.6,-10,·,·
COc1ccccc1NS(=O)(=O)c1cccc(C(=O)OCC(=O)Nc2cc(C)on2)c1,·,-4,-0.82,28,1,·
COc1cc2c(cc1OC)-c1c(OC)c(OC)cc3ccnc(c13)C2=O,-3.4*,29,-2.3,63*,14,0.054*
CCn1c(-c2cccn(Cc3ccc(Cl)cc3Cl)c2=O)n[nH]c1=S,-0.68,-7,0.64,-4,7,·
COCCCNC(=S)N1CCN(Cc2ccc3c(c2)OCO3)CC1,1.3,5,0.67,-6,6,·
CCCNC(=O)Nc1nccs1,1.7*,-3,0.53,2,-7,?
SMILES,ROMK primary,m-calpain inh,Cl transport mod,Lmaj promast,WT yeast gro inh,ROMK retest
Cc1ccc(Cn2c(CN3CCN(C(=O)c4ccco4)CC3)nc3c2c(=O)n(C)c(=O)n3C)cc1,2.6*,-22,·,78*,-1,0.092
O=S(=O)(c1ccc(-c2csc(Nc3ccc(Br)cc3)n2)cc1)N1CCCC1,-0.032,-15,1,-3,11,·
CCc1nnc(NC(=O)c2cc(S(=O)(=O)N3CCOCC3)ccc2N2CCCCC2)s1,0.067,-11,-0.0086,10,-24,·
CS(=O)(=O)N1CCc2cc(C(=O)NC3CC3)ccc21,0.067,-3,0.73,-6,-3,·
COc1ccccc1Oc1ccc(S(=O)(=O)NCc2ccccn2)cc1,-2.7*,32,·,52*,1,0.073
CC1CC(C)(C)NC(=S)N1CC(=O)N1CCN(Cc2ccc3c(c2)OCO3)CC1 (centres undefined),-0.68,7,1,-5,14,·
CCOC(=O)C1(CCOc2ccccc2)CCN(Cc2cccn2-c2ncccn2)CC1,-3.7*,-15,·,41,9,?
CCC(=O)Nc1cccc(NC(=S)NC(=O)c2ccc(C)cc2)c1,-0.056,-1,-0.68,-1,-7,·
Cc1cccc(N2CCN(C(=O)Cc3ccc(-n4c(=O)[nH]c5ccsc5c4=O)cc3)CC2)c1C,-1.2,-32,-2.1,-2,-2,·
CC1=NN(c2nc(-c3ccc(C)cc3)cs2)C(=O)C1N=Nc1ccc(C(N)=O)cc1 (centres undefined),0.1,-176,-1.4,-6,51,0.077
CC1(C)CC(=O)C2=C(C1)Oc1nc3ccccc3cc1C2C(C#N)C#N (centres undefined),-3.6*,-70,·,100*,-16,0.058*
NC(=O)C1CCN(C(=O)c2ccc3c(=O)n(Cc4ccco4)c(SCC(=O)c4ccc(F)cc4)nc3c2)CC1,2.8*,-11,0.56,-5,-21,0.092
N#C/C(=C\C1CC=CCC1)c1nc2ccccc2[nH]1 (centres undefined),-7*,-85,-0.59,95*,-17,0.045*
Cc1nc2cc(-c3sccc3-n3cccc3)nn2c(C)c1C,·,-24,-0.0047,8,4,·
COc1ccc(/C=C/C(=O)Nc2cccc(F)c2)cc1S(=O)(=O)N1CCOCC1,-0.86,36,-0.19,50*,2,0.064*
COCCOC(=O)C1=C(C)NC2=C(C(=O)CC(C)(C)C2)C1c1cc2c(cc1Br)OCO2 (centres undefined),-1.4,·,·,7,·,·
O=C(O)CCCCCN1C(=O)/C(=C/c2ccncc2)SC1=S,-4.2*,13,0.11,43,-33,0.048*
N#Cc1cc(C(=O)c2cc(F)ccc2O)cn(-c2nccs2)c1=O,-5*,-13,i,-12,2,0.03*
CCCCN(CC)S(=O)(=O)c1ccc(C(=O)N(CCCN(C)C)c2nc3cc(C)cc(C)c3s2)cc1,-3.8*,50,0.74,100*,96*,0.054*
CCn1c(SCc2ccc(C#N)cc2)nnc1-c1ccc(S(=O)(=O)N2CCCCC2)cc1,-2.6,-16,-0.32,27,-11,·
CCOC(=O)Cn1nc(C)cc1NC(=O)c1cccnc1,-1.4,18,0.078,-1,-2,·
O=S(=O)(c1ccc(Cl)c(NC(=S)Nc2cccc(O)c2)c1)N1CCOCC1,-0.22,-5,0.27,-6,-7,·
Cc1cc2cc3c(cc2nc1SCC(=O)O)OCCO3,·,-16,0.98,-3,-1,·
